We go through 8 molecules from PubChem BioAssay (Tox21).

The nature of assay [1]: Nuclear factor erythroid 2-related factor 2/antioxidant responsive element (Nrf2/ARE) small molecule agonists: qHTS cell viability counter screen in human keratinocytes (AID 1919968; active = well fitted curve in the direction sought with a large enough effect in the repeat runs; an effect the other way counts as inactive or inconclusive; note: nearly all actives have a fitted effect of over 55% in size). The method in brief:
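In human HaCaT keratinocytes stably expressing an ARE-driven luciferase, compound exposure lasted 23 h at 37 C under 5% CO2. Viable cells are quantified with a protease-based fluorogenic reagent (CellTiter-Fluor) read 1 h after addition.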
In general terms: Quantitative high-throughput screening tests each substance at several concentrations.

Assay [2] is described as follows: Nuclear factor erythroid 2-related factor 2/antioxidant responsive element (Nrf2/ARE) small molecule agonists: luciferase reporter gene qHTS assay in human keratinocytes (AID 1919969). Note: nearly all actives have a fitted effect of over 35% in size. Note: potency is the fitted concentration of half-maximal effect.
Assay [3] has as its target Gonadotropin-releasing hormone receptor (Homo sapiens) (UniProt P30968). The experiment in a line: Human gonadotropin-releasing hormone receptor (GnRHR) small molecule agonists, calcium flux assay in GnRHR-HEK293 cells (AID 1920063). Note: nearly all actives have a fitted effect of over 35% in size. Summed up:
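Intracellular calcium rise is the read-out: engineered human GnRHR HEK293 cells, dye-loaded, are exposed to DMSO-dissolved compounds and fluorescence at Ex/Em 480/540 is tracked for 3 min.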

For assay [4], the target named is KiSS-1 receptor (Homo sapiens) (UniProt Q969F8). The experiment in a line: Human kisspeptin (KISS1R) small molecule agonists, calcium flux assay in KISS1R-HEK293 cells (AID 1920064; active = well fitted curve in the direction sought with a large enough effect in the repeat runs; an effect the other way counts as inactive or inconclusive). Summed up:
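Concentration-response testing used 15 concentrations in triplicate on human KISS1R-expressing HEK293 cells. Calcium-dependent fluorescence (Ex/Em 480/540) was followed kinetically for 3 min after compound transfer.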
In general terms: A change in cytosolic calcium serves as a functional read-out for many receptors and channels.

Assay [5] is described as follows: p53 small molecule agonists, cell-based qHTS assay with human liver microsomes (AID 1963577). Summed up: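 Fluorescence of the beta-lactamase reporter in p53RE-bla cells, detected with LiveBLAzer substrate (2 h, room temperature, dark), served as the read-out after 16 h compound exposure at 37 C with human liver microsomes and NADPH, each 0.5 mg/mL final.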
Assay [6] can be described thus: p53 small molecule agonists, cell-based qHTS assay with rat liver microsomes (AID 1963578). Summed up: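 Cells carrying a p53 response element–beta-lactamase reporter were plated and rested 5 h, then dosed with compound in DMSO plus rat liver microsomes and NADPH, each at 0.5 mg/mL final. After 16 h at 37 C, LiveBLAzer substrate was added for 2 h.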
A short description of assay [7]: p53 small molecule agonists, cell-based qHTS assay with human liver microsomes: qHTS cell viability counter screen (AID 1963579). Note: nearly all actives have a fitted effect of over 45% in size. Summed up: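 Cytotoxicity counter screen: p53RE-bla, 4,000 cells/well; 5 h settle, 37 C/5% CO2; cpd + HLM 0.5 mg/mL + NADPH 0.5 mg/mL (final); 16 h, 37 C; CellTiter-Glo, 30 min RT, luminescence.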
Assay [8] is described as follows: p53 small molecule agonists, cell-based qHTS assay with rat liver microsomes: qHTS cell viability counter screen (AID 1963580). Note: nearly all actives have a fitted effect of over 45% in size. Summed up:
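Luminescent ATP readout (CellTiter-Glo, 30 min at room temperature) reports viability of p53RE-bla HCT-116 cells after 16 h at 37 C with test compounds under metabolic activation by rat liver microsomes and NADPH at 0.5 mg/mL final each.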

A short description of assay [9]: p53 small molecule agonists, cell-based qHTS assay: qHTS cell viability counter screen (AID 1963581). Note: nearly all actives have a fitted effect of over 45% in size. Summed up: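 Luminescence from CellTiter-Glo, reflecting ATP content, serves as the cytotoxicity measure; it is taken after the 2 h reporter substrate step in HCT-116 p53RE-bla cells dosed for 16 h at 37 C.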
In assay [10] the target is 5-hydroxytryptamine receptor 2A (Homo sapiens) (UniProt P28223). Nature of the assay: 5-hydroxytryptamine receptor 2A (HTR2A) small molecule agonists, cell-based qHTS assay (AID 1963587). Note: nearly all actives have a fitted effect of over 30% in size. The method in brief: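 HTR2A-CHO cells, plated 18 h at 37 C/5% CO2, dye-loaded 1 h at 37 C; compounds in DMSO added by pin tool (agonist mode). Intracellular calcium flux read as kinetic fluorescence on FDSS over 2 min at 1 s intervals.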
5-hydroxytryptamine receptor 2A (Homo sapiens), sequence (P28223 whole entry, looked up): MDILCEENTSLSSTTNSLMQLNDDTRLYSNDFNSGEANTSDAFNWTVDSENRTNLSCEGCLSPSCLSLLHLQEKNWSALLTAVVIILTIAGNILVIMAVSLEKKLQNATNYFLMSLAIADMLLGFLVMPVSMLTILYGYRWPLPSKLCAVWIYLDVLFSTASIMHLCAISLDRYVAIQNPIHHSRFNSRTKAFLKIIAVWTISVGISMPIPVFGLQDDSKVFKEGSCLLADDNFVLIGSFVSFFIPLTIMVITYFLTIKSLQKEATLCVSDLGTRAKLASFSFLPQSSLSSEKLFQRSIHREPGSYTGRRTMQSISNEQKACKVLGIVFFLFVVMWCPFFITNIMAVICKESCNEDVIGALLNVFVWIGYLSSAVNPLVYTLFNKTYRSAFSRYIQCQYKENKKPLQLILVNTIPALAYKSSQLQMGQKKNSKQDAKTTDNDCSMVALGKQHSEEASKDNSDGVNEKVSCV

Assay [11] concerns the target Muscarinic acetylcholine receptor M1 (Homo sapiens) (UniProt P11229). Nature of the assay: Cholinergic receptor muscarinic 1 (CHRM1) small molecule antagonists, cell-based qHTS assay (AID 1963588). Note: nearly all actives have a fitted effect of over 40% in size. The method in brief:
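Compounds were tested at 15 concentrations in three independent runs. Dye-loaded CHRM1-CHO cells were exposed 5 min at room temperature before stimulation by acetylcholine added at 50nM. Intracellular calcium was read kinetically on FDSS for 3 min.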

Assay [12] is described as follows: cAMP Responsive Elements (CRE) small molecule agonists, cell-based qHTS assay (AID 1963590). Summed up: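 Compound exposure lasted 3 h at 37 C/5% CO2 in CRE-bla HEK 293T cells grown in assay medium with 10% dialyzed FBS and 25 mM HEPES. Reporter signal came from LiveBLAzer B/G FRET substrate, 2 h, room temperature.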
A short description of assay [13]: cAMP Responsive Elements (CRE) small molecule antagonists, cell-based qHTS assay (AID 1963591; active = well fitted inhibition curve with a large enough effect in the signal ratio in the repeat runs, not every such curve was filed as active; the % refers to the signal ratio). Summed up: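 Stimulation used NKH477 at a final 0.25 uM for 3 h in compound-treated CRE-bla HEK293T cells, seeded 18 h beforehand. Reporter activity was measured with LiveBLAzer B/G FRET substrate after 2 h at room temperature.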
For assay [14], the target named is Beta-2 adrenergic receptor (Homo sapiens) (UniProt P07550). Nature of the assay: Adrenergic beta2 receptor (ADRB2) small molecule antagonists, cell-based qHTS assay (AID 1963592). Note: series mostly up to about 92 µM; nearly all actives have a fitted effect of over 50% in size. The method in brief:
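Assay format: CHO-ADRB2 cells, 18-20hr seeding at 37C/5% CO2, then compound plus 1nM isoproterenol agonist mix for 0.5hr RT. Homogeneous time-resolved fluorescence cAMP detection after 1hr, expressed as 665/615 nm ratio.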

Assay [15] in a line: p53 small molecule agonists, cell-based qHTS assay (AID 1963582; active = well fitted activation curve with a large enough effect in the signal ratio in the repeat runs, not every such curve was filed as active; the % refers to the signal ratio). Summed up:
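After plating, p53RE-bla cells sat 5 h in the incubator; compounds or DMSO vehicle were pinned in; a 16 h incubation at 37 C followed; FRET substrate was added and, 2 h later at RT, fluorescence was measured.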

Assay [16] has as its target 5-hydroxytryptamine receptor 2A (Homo sapiens) (UniProt P28223). The experiment in a line: 5-hydroxytryptamine receptor 2A (HTR2A) small molecule antagonists, cell-based qHTS assay (AID 1963586). Note: nearly all actives have a fitted effect of over 45% in size. The method in brief: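 CHO cells stably expressing human HTR2A were plated for 18 h at 37 C, then loaded with calcium dye for 1 h. Compounds were preincubated 5 min at room temperature before DOI (4 nM solution) was added. Kinetic fluorescence was read for 3 min.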

For assay [17], the target named is Muscarinic acetylcholine receptor M1 (Homo sapiens) (UniProt P11229). Nature of the assay: Cholinergic receptor muscarinic 1 (CHRM1) small molecule agonists, cell-based qHTS assay (AID 1963589). Note: nearly all actives have a fitted effect of over 35% in size. Summed up:
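Fluorescent calcium dye reports M1 activation in stably transfected CHO cells. Compounds, 15 concentrations, added after 1 h dye loading at 37 C; kinetic reading at 1 sec intervals.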

For assay [18], the target named is D(2) dopamine receptor (Homo sapiens) (UniProt P14416). The experiment in a line: Dopamine D2 receptor (DRD2) small molecule agonists, cell-based qHTS assay (AID 1963594). Note: nearly all actives have a fitted effect of over 35% in size. Summed up: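 HEK293 cells stably expressing DRD2 were cultured 24 h at 37 C, then given Ro20-1724 (0.1 mM final) and compounds for 10 min at room temperature. NKH477 (200nM) was then added for 30 min. cAMP was read by HTRF.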
D(2) dopamine receptor (Homo sapiens), sequence (P14416 whole entry, looked up): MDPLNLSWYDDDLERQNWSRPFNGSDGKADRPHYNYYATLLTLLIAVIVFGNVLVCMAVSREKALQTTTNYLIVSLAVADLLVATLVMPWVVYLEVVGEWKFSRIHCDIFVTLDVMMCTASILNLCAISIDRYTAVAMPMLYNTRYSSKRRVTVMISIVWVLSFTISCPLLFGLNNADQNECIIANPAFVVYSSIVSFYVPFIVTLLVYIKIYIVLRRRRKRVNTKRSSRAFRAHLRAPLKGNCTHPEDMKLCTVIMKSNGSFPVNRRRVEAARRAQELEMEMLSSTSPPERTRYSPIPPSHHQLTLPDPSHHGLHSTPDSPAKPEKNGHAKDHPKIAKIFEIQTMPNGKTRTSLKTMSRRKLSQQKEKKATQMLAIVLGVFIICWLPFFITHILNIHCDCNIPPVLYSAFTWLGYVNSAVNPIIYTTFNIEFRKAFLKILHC

For assay [19] the target is unchanged. Nature of the assay: Dopamine D2 receptor (DRD2) small molecule antagonists, cell-based qHTS assay (AID 1963595; active = well fitted inhibition curve with a large enough effect in the signal ratio in the repeat runs, with a control signal flat; the % refers to the signal ratio). Summed up: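 HEK293 cells stably expressing DRD2, preincubated with 0.1 mM Ro20-1724 and compounds 10 min, were stimulated with 200 nM NKH477 plus 12 nM quinpirole for 30 min at room temperature; cAMP measured by HTRF (665/620 nm).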
Assay [20] can be described thus: G protein-coupled receptor (GPCR) small molecule agonists, calcium flux assay: HEK293 wild type cell line counter screen (AID 1920065). The method in brief: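 Fluorescence intensity signals activation. After overnight (18 h) culture and a 1 h calcium dye load at 37 C, compounds are added by pin tool and the plate read at 480/540 nm for 3 min in 1 s steps.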

Results filed as inconclusive are left out. Activity calls are given as the source filed them. Unless noted, calls come from the whole dose curve.

Gonadotropin-releasing hormone receptor (Homo sapiens), sequence (P30968 whole entry, looked up): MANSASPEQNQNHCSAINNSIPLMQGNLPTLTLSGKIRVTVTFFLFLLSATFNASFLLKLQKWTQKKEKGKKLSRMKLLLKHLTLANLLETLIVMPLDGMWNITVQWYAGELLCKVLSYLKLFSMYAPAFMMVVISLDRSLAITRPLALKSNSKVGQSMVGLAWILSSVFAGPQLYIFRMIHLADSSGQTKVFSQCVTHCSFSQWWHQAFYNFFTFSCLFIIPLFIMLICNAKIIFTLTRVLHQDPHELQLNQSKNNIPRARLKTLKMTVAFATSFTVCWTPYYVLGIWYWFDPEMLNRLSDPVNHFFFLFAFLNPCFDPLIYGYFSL
Beta-2 adrenergic receptor (Homo sapiens), sequence (P07550 whole entry, looked up): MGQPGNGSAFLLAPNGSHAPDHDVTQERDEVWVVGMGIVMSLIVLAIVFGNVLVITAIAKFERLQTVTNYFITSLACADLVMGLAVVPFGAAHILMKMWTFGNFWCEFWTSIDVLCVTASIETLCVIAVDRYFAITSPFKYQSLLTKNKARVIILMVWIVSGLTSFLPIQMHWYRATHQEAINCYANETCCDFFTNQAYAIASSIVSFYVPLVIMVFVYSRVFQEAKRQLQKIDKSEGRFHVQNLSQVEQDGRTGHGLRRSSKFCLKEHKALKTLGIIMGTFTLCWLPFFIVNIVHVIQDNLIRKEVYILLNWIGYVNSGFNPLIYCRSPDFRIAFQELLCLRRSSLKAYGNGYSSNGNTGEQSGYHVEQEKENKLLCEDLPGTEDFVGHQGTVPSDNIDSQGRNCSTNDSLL
Muscarinic acetylcholine receptor M1 (Homo sapiens), sequence (P11229 whole entry, looked up): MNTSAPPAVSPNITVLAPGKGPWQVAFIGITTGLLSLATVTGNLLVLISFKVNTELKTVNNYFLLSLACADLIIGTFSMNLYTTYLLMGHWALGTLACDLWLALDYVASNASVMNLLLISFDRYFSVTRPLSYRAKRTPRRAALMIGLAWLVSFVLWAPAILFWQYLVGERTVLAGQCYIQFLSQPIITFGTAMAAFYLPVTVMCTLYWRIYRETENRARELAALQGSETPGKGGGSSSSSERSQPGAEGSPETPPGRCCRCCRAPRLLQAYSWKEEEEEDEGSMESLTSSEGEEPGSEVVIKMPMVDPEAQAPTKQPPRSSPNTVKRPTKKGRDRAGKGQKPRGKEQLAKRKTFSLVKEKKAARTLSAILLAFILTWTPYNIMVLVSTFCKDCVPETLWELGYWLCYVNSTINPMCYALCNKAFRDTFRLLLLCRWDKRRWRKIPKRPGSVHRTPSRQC
KiSS-1 receptor (Homo sapiens), sequence (Q969F8 whole entry, looked up): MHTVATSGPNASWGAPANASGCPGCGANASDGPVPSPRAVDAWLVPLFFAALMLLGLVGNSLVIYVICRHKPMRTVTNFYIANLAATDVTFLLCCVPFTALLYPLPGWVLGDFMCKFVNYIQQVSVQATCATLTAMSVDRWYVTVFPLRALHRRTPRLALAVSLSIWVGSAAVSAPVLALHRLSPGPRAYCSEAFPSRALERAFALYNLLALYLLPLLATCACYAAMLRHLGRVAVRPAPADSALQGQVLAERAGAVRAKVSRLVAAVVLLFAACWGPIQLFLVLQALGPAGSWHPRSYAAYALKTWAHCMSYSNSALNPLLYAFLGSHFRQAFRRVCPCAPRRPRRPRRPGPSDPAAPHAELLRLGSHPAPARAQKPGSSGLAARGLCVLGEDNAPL

`Nc1ccc(S(=O)(=O)NCc2ccccc2)cc1`: the Potency entry in assay [1], in assay [2], in [3], in assay [5], in assay [6] and in assay [7] was “inactive” in each case. Further, the Potency entry in assay [8], in [9], in assay [10], in [11], in assay [12] and in [13] was “inactive” throughout. The Potency result in assay [14] is “inactive”. For the same molecule, the outcome in [4] was inactive.
Consider `Cc1cc(C(=O)O)ccc1[N+](=O)[O-]`, for which the Potency result in [1], in assay [2], in [3], in assay [5], in assay [6] and in [7] was “inactive” each time. The Potency result in [8], in assay [9], in assay [15], in [16], in assay [10] and in assay [17] was “inactive” each time. Moreover, the Potency entry in [13], in [18] and in [19] was “inactive” each time. In addition, in assay [4], the outcome was inactive.
As to `CC(=O)CC(C)C`, the Potency entry in assay [1], in assay [2], in assay [3], in assay [5], in assay [6] and in [7] was “inactive” throughout. In addition, the Potency entry in assay [8], in [9], in assay [15], in [10], in assay [11] and in [17] was “inactive” each time. The Potency entry in assay [12], in [13], in assay [14], in [18] and in assay [19] was “inactive” throughout. Moreover, in assay [4], the outcome was inactive.
Take `Cc1ccccc1C(=O)Nc1ccc(C(=O)N2CCCC(N(C)C)c3ccccc32)cc1` (configuration not stated): the Potency result in assay [1], in [2], in assay [3], in assay [5], in assay [7] and in assay [8] was “inactive” throughout. In addition, the Potency entry in assay [16], in assay [10], in assay [11], in assay [17], in [18] and in [19] was “inactive” throughout. In addition, the outcome in assay [4] was inactive.
Consider `CCOCC(O)COc1ccc(NC(=O)CC[S+](C)C)cc1` (configuration not stated), for which the Potency entry in assay [1], in assay [2], in assay [3], in [5], in assay [6] and in assay [8] was “inactive” throughout. In addition, the Potency entry in [9], in [15], in assay [16], in assay [10], in [11] and in [17] was “inactive” throughout. The Potency result in assay [12], in assay [13], in [14] and in [19] was “inactive” each time. The outcome in assay [4] was inactive.
With `CCc1cccc(C)c1`, the Potency entry in assay [1], in [2], in assay [3], in assay [5], in assay [6] and in assay [7] was “inactive” each time. The Potency entry in assay [8], in assay [9], in assay [15], in [16], in assay [10] and in assay [11] was “inactive” in each case. Further, the Potency entry in assay [17], in assay [12], in assay [13], in [14], in assay [18] and in [19] was “inactive” each time. Besides, in assay [20], the result was inactive.
As to `Cc1c(N)cccc1[N+](=O)[O-]`, the Potency entry in assay [1], in [3], in [7], in assay [8], in assay [9] and in [15] was “inactive” throughout. Also, the Potency result in assay [10], in assay [11], in assay [17], in assay [12], in assay [13] and in [14] was “inactive” throughout. The Potency entry in assay [18] and in assay [19] was “inactive” throughout. Moreover, in assay [2], the Potency is 27.8 µM (active). Moreover, the outcome in assay [4] was inactive.
Turning to `CC1OCCC1=O` (configuration not stated), the Potency entry in assay [1], in assay [2], in assay [3], in assay [5], in assay [6] and in assay [7] was “inactive” throughout. Besides, the Potency result in [8], in assay [9], in [15], in assay [16], in assay [10] and in [11] was “inactive” in each case. The Potency result in assay [17], in assay [12], in assay [13], in [14], in assay [18] and in [19] was “inactive” in each case. Besides, the result in assay [20] was inactive.
